Assay results reported in PubChem BioAssay.
A number with no mark means an inactive call. Entries that show only a call come without a potency. For some assays here: Potency and affinity values are given separately. Calls of active or inactive are those of the source. Unless noted, how the calls were made is not given here.

How the values were obtained:
[1] = antimalarial activity against Dd2 strain (AID 2302;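 active means growth inhibition above 50% at the single 2 µM test dose, taken to imply half-maximal potency below 2 µM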); conditions: P. falciparum Dd2 in RBCs, LDH growth readout, 72 h; at 2 µM; hits give high values
[2] = human hepatoma cell viability loss – ATP luminescence, cytotoxicity control for P. falciparum antimalarial project, primary screen (AID 2303;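 active means inhibition above 50%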); conditions: HepG2 viability, 24-48 h, at 10 µM, hits give high values
[3] = target: L-lactate dehydrogenase (Plasmodium falciparum (isolate CDC / Honduras)) (UniProt Q27743); assay: PfLDH activity inhibition – cell lysate, 3D7 strain, counter-screen for P. falciparum growth inhibition project (AID 2304); conditions: P. falciparum 3D7 crude extract, LDH APAD/NBT absorbance; at 2 µM; hits give high values
[4] = inhibition of 3D7 malaria parasite growth – strain 3D7 (AID 2306); conditions: P. falciparum 3D7 erythrocytic growth, LDH absorbance, 72 h; at 2 µM; hits give high values
[5] = target: Calcium-dependent protein kinase 1 (Plasmodium falciparum (isolate 3D7)) (UniProt P62344); assay: PfCDPK1 kinase inhibitors, biochemical, TCAMS library (AID 1159585; cut-off not given, nearly all actives have IC50 up to about 0.98 µM;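 further: inhibitors leave more ATP so luminescence rises with inhibition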); conditions: recombinant PfCDPK1, Kinase-Glo ATP depletion luminescence
[6] = target: Plasmodium falciparum protein kinase 6 (PK6, PF3D7_1337100) (UniProt Q8IDW1); assay: PfPK6 kinase inhibitors, biochemical, TCAMS library (AID 1159586); conditions: recombinant PfPK6, Kinase-Glo ATP depletion luminescence
[7] = target: Protein kinase 7 (PK7), Plasmodium falciparum 3D7 (PF3D7_0213400) (UniProt Q7YTF7); assay: inhibition of Plasmodium PK7 catalytic activity – biochemical, TCAMS antimalarial set, Kinase-Glo luminescence (AID 1159587); conditions: recombinant PfPK7, Kinase-Glo ATP depletion luminescence
[8] = target: Calcium-dependent protein kinase 4 (Plasmodium falciparum (isolate 3D7)) (UniProt Q8IBS5); assay: PfCDPK4 kinase inhibitors, biochemical, TCAMS library (AID 1159588; cut-off not given, nearly all actives have IC50 up to about 0.91 µM); conditions: recombinant PfCDPK4, Kinase-Glo ATP depletion luminescence
Chain of Calcium-dependent protein kinase 4 (Plasmodium falciparum (isolate 3D7)) (Q8IBS5 whole entry, looked up): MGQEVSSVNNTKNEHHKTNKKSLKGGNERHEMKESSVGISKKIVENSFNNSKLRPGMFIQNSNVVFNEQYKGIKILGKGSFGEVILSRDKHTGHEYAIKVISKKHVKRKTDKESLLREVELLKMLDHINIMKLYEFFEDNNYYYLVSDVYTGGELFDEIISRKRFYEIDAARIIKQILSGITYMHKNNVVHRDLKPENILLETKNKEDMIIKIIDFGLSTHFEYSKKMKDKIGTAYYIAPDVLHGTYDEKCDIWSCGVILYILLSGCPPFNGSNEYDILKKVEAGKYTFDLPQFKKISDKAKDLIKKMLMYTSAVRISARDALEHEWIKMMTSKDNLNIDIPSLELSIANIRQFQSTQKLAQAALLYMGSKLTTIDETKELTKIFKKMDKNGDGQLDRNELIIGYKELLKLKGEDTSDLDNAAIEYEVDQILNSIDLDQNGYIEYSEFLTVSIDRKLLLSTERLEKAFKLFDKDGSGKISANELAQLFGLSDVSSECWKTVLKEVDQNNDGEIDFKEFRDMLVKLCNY

Chain of Plasmodium falciparum protein kinase 6 (PK6, PF3D7_1337100) (Q8IDW1 1-305): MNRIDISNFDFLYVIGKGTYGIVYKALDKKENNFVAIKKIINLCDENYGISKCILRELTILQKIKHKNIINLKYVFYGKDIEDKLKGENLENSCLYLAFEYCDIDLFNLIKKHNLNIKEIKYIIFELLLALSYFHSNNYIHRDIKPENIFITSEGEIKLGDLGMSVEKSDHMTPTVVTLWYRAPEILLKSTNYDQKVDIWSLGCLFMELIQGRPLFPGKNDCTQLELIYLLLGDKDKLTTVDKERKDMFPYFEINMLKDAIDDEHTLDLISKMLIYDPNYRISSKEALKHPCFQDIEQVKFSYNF
Chain of Protein kinase 7 (PK7), Plasmodium falciparum 3D7 (PF3D7_0213400) (Q7YTF7 1-343): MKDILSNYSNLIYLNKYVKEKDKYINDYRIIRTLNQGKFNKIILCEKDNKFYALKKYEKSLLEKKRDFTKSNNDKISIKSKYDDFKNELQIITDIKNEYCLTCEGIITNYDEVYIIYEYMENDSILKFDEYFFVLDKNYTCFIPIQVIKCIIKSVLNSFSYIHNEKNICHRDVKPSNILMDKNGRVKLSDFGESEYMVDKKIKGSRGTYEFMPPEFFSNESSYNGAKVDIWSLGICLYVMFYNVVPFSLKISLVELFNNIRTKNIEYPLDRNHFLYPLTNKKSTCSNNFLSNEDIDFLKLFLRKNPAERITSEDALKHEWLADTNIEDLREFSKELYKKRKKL
Chain of L-lactate dehydrogenase (Plasmodium falciparum (isolate CDC / Honduras)) (Q27743 whole entry, looked up): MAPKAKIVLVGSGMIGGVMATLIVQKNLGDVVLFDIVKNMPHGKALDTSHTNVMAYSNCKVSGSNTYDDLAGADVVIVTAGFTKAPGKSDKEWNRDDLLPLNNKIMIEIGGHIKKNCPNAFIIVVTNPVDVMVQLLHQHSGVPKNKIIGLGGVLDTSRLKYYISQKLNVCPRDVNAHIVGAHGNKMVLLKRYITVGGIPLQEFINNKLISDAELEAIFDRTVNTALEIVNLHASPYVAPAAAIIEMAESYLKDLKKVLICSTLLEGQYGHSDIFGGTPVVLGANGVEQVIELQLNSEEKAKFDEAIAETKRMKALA
Chain of Calcium-dependent protein kinase 1 (Plasmodium falciparum (isolate 3D7)) (P62344 whole entry, looked up): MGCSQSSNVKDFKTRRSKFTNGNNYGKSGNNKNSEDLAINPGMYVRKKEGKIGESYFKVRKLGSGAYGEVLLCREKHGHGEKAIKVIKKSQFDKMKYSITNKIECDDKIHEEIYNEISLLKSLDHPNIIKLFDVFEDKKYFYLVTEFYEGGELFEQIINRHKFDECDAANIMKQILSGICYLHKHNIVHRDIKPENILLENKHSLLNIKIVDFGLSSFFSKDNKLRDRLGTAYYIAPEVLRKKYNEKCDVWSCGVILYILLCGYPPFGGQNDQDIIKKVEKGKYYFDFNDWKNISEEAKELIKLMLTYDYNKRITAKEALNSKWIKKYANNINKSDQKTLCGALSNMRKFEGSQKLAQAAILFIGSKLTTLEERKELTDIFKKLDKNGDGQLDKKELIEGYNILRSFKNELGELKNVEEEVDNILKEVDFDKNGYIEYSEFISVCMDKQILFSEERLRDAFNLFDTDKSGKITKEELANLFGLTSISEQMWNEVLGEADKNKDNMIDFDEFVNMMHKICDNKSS

Row | Compound | growth inhibition [1] | inhibition [2] | inhibition [3] | growth inhibition [4] | outcome [5] | outcome [6] | outcome [7] | outcome [8]
1 | Cc1ccc(NC(=O)c2cccc(C#N)c2)cc1-c1ccc(C(=O)Nc2ccncc2)cc1 | 64% (active) | 38% | -1% | 94% (active) | inactive | inactive | inactive | inactive
2 | CN1CCN(c2ccnc3ccc(NC(=O)Cc4cccc(Cl)c4Cl)cc23)CC1 | 64% (active) | 8% | 3% | 102% (active) | inactive | inactive | inactive | inactive
3 | Cn1c(NC(=O)CCCCCNC(=O)c2ccc(O)c(-c3ccc(Cl)c(Cl)c3)c2)nc2ccccc21 | 55% (active) | -6% | 7% | 100% (active) | inactive | inactive | inactive | inactive
4 | O=C(NCCCc1ccccc1)c1ccc(O)c(-c2cc(Cl)cc(Cl)c2)c1 | 98% (active) | -1% | -3% | 99% (active) | inactive | inactive | inactive | inactive
5 | O=C(Nc1ccc(Oc2cccnc2)cc1)C1CCN(Cc2cc(Cl)ccc2O)CC1 | 1% | 37% | -2% | 83% (active) | inactive | inactive | inactive | inactive
6 | O=c1c2ccccc2[nH]c2cc(Cl)ccc12 | 86% (active) | 24% | 1% | 95% (active) | inactive | inactive | inactive | inactive
7 | Cc1cc(OCCCN2CCC(NS(=O)(=O)c3cccc(Br)c3)C2)c2ccccc2n1 (stereo not given) | 40% | 13% | 3% | 86% (active) | inactive | inactive | inactive | inactive
8 | Cc1[nH]c2ccccc2c1C(=O)C(C)Sc1nnc(-c2ccccc2F)o1 (stereo not given) | 99% (active) | 24% | -2% | 99% (active) | inactive | inactive | inactive | inactive
9 | COc1ccc2nccc([C@@H](O)CN3CCC(NCc4nc5c(F)cccc5[nH]4)CC3)c2c1 | 6% | -6% | -7% | 103% (active) | inactive | inactive | inactive | inactive
10 | Cc1cc(-c2ccc(NC(=O)N3CCc4cc(Br)c(N5CCN(C)CC5)cc43)cc2)ccc1C#N | 56% (active) | 100% (active) | 0% | 99% (active) | inactive | inactive | inactive | inactive
11 | Cc1cccc2[nH]c(-c3cccc(-c4cccc(CNC(C)C)c4)c3)nc12 | 98% (active) | 29% | -4% | 102% (active) | inactive | inactive | inactive | inactive
12 | Cc1nnc2c(NC(=O)NC3CCCC3)cc3cc(-c4ccc(CN5CCCCC5)cc4)ccc3n12 | 93% (active) | 100% (active) | -3% | 99% (active) | inactive | inactive | inactive | inactive
13 | COc1ccc2nccc([C@@H](O)CN3CCC(NC(=O)c4cc5cccnc5[nH]4)CC3)c2c1 | 6% | -8% | 2% | 94% (active) | inactive | inactive | inactive | inactive
14 | Cc1cccc2[nH]c(-c3cccc(-c4ccc(NC(=O)NC(C)C)cc4)c3)nc12 | 44% | 30% | -2% | 98% (active) | inactive | inactive | inactive | inactive
15 | COc1ccc2ccccc2c1CCCCN1CCN(CC(c2ccc(F)cc2)N2CCN(C3CCCC3)CC2)CC1 (stereo not given) | 51% (active) | 88% (active) | 6% | 88% (active) | inactive | inactive | inactive | inactive
16 | O=C(NCc1ccc(Cl)c(Cl)c1)c1ccc(-c2nc3cc(F)c(F)cc3[nH]2)cc1 | 12% | -2% | -2% | 81% (active) | inactive | inactive | inactive | inactive
17 | Cc1ccccc1C1CCN(C2CCC(NC(=O)/C=C/c3cccc(Cl)c3Cl)CC2)CC1 (stereo not given) | 23% | 74% (active) | 2% | 94% (active) | inactive | inactive | inactive | inactive
18 | CC(C)(C)OC(=O)NCCc1cccc(-c2c[nH]c3ncc(-c4cccc(NS(C)(=O)=O)c4)cc23)c1 | 71% (active) | 16% | -3% | 97% (active) | inactive | inactive | inactive | inactive
19 | S=C(NN=Cc1ccccn1)NC1C[C@H]2C=C[C@@H]1C2 (stereo not given in full) | 96% (active) | 51% (active) | -2% | 99% (active) | inactive | inactive | inactive | inactive
20 | c1csc(-c2nc(N3CCCCC3)ncc2-c2ccsc2)n1 | 72% (active) | -5% | -3% | 89% (active) | inactive | inactive | inactive | inactive

Row | Compound | growth inhibition [1] | inhibition [2] | inhibition [3] | growth inhibition [4] | outcome [5] | outcome [6] | outcome [7] | outcome [8]
21 | Cc1cc(N)c2cc(NC(=O)/C=C/c3ccc([N+](=O)[O-])cc3)ccc2n1 | 80% (active) | 76% (active) | -2% | 100% (active) | inactive | inactive | inactive | inactive
22 | Cc1cc(NN=Cc2cccc(F)c2)c2ccc(F)cc2n1 | 99% (active) | 2% | -2% | 101% (active) | inactive | inactive | inactive | inactive
23 | COc1ccc(-c2ccc(NC(=O)c3ccc(Cl)cc3)cc2)cc1CN1CCN(C)CC1 | 23% | 36% | 7% | 86% (active) | inactive | inactive | inactive | inactive
24 | Fc1ccc(-c2cncc(-c3ccc(F)cc3)n2)cc1 | 94% (active) | 7% | 2% | 99% (active) | inactive | inactive | inactive | inactive
25 | O=C(Nc1cccc(CN2CCCN(Cc3ccc(O)cc3)CC2)c1)c1ccc2ccccc2n1 | 22% | 13% | -1% | 90% (active) | inactive | inactive | inactive | inactive
26 | CN1CCC(Oc2ccc(Nc3nccc(NCC(O)c4ccccc4)n3)cc2Cl)CC1 (stereo not given) | 99% (active) | 46% | 0% | 102% (active) | inactive | inactive | inactive | inactive
27 | CN(CCCCNC(=O)c1ccc(-c2ccccc2)cc1)C1CCc2c(O)cccc2C1 (stereo not given) | 21% | 24% | 0% | 102% (active) | inactive | inactive | inactive | inactive
28 | COc1cc(NC(=O)Nc2ccc(Br)cc2C(=O)Nc2ccc(Br)cc2)cc(OC)c1OC | 98% (active) | -4% | 7% | 99% (active) | inactive | inactive | inactive | inactive
29 | COc1ccc(N2CCN(c3nc(N)c4cc(OC)c(OC)cc4n3)CC2C)cc1 (stereo not given) | 0% | 8% | 0% | 95% (active) | inactive | inactive | inactive | inactive
30 | CN1CCC(NCc2ccc(-c3cccc(S(=O)(=O)NCCc4ccccn4)c3)cc2)CC1 | -8% | 42% | -1% | 84% (active) | inactive | inactive | inactive | inactive
31 | COc1cc2c(cc1OCCN1CCC(N3CCCCC3)CC1)N(C(=O)/C=C/c1ccccc1OC(F)(F)F)CC2 | 93% (active) | 64% (active) | -7% | 101% (active) | inactive | inactive | inactive | inactive
32 | O=C(Nc1cccc(CN2CCCN(Cc3cccc(F)c3)CC2)c1)c1ccc(Cl)c(Cl)c1 | 6% | 28% | -1% | 85% (active) | inactive | inactive | inactive | inactive
33 | COc1cc(Cc2cnc(N)nc2N)cc(OCCCCC2SC(=O)NC2=O)c1Br (stereo not given) | -2% | 15% | 4% | 94% (active) | inactive | inactive | inactive | inactive
34 | O=C(Nc1ccc2c(c1)CCN2C1CCN(Cc2ccc(O)cc2)C1)c1ccco1 (stereo not given) | 63% (active) | 0% | -2% | 97% (active) | inactive | inactive | inactive | inactive
35 | CC(CN1CCN(C)CC1)C(=O)Nc1ccc(-c2cccc(-c3nc4ccc(C(F)(F)F)cc4[nH]3)c2)cc1 (stereo not given) | 96% (active) | 16% | -6% | 99% (active) | inactive | inactive | inactive | inactive
36 | OCC(CO)(CO)NCc1ccc2c3c(cccc13)-c1ccccc1-2 | 76% (active) | 73% (active) | 0% | 87% (active) | inactive | inactive | inactive | inactive
37 | O=C(Nc1nc(-c2ccccn2)cc2ccccc12)c1cccc(Cl)c1 | 72% (active) | 59% (active) | -3% | 96% (active) | inactive | inactive | inactive | inactive
38 | COc1ccc(-c2ccc(NC(=O)c3ccc(C#N)cc3)cc2)cc1CN(C)CCO | 44% | 41% | 9% | 99% (active) | inactive | inactive | inactive | inactive
39 | CS(=O)(=O)c1ccc(-c2cnc(N)c(-c3cccc(O)c3)c2)cc1 | 97% (active) | 48% | -3% | 98% (active) | inactive | inactive | inactive | inactive
40 | O=C(Nc1ccc(C2=NC3CCCCC3N2)cc1)Nc1ccc(C2=NC3CCCCC3N2)cc1 (stereo not given) | 76% (active) | 7% | 0% | 88% (active) | inactive | inactive | inactive | inactive
